# Results reported in PubChem BioAssay AID1486 (The Scripps Research Institute Molecular Screening Center, 2009).
# The whole screen tested about 220,000 compounds, of which about 2,400 (1.1%) were called active. This is one part of a sample in which actives are shown more often than they occur. A number with no mark means an inactive call.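 Rule for the calls: active = inhibition above a per-campaign cutoff, the mean inhibition of all tested compounds plus 3 SD (cut at about 27% in these data); inactive = the rest.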
# Assay: parental Ba/F3 cell viability inhibition, counter-screen for JAK2V617F inhibitor project, murine pro-B, CellTiter-Glo luminescence (AID 1486);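 note: 0% = DMSO wells and 100% = JAK Inhibitor I control wells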
# Details: CellTiter-Glo ATP luminescence, at 5.6 µM, active compounds read high
row,SMILES,inhibition
1,CCOc1ccc(N2C(=O)CN(c3cccc4ccccc34)C2=S)cc1,80.4% (active)
2,Cc1ccc(-c2nn(-c3cccc(F)c3)cc2CNCCc2ccncc2)o1,43% (active)
3,Cc1nn(-c2ccc([N+](=O)[O-])cc2)c(N)c1-c1ccccc1,-2.11%
4,COC(=O)C(NC(=O)c1ccc(OC)cc1)(Nc1ncc(S(=O)(=O)c2ccc([N+](=O)[O-])cc2)s1)C(F)(F)F (configuration not stated),-1.49%
5,Cc1cc(C)n(-c2cc(Oc3ccccc3)ncn2)n1,4.63%
6,C[n+]1ccc(/C=C/c2c[nH]c3ccccc23)cc1,75.7% (active)
7,COc1cccc(-n2c(SCC(=O)c3c[nH]c4ccccc34)nc3ccccc3c2=O)c1,3.88%
8,CCCOc1ccc(NC(=O)C2OC3OC(C)(C)OC3C3OC(C)(C)OC23)cc1 (configuration not stated),4.19%
9,Cc1ccc(CN(C)CC(=O)Nc2cccc([N+](=O)[O-])c2)o1,1.42%
10,CSCCNCc1cn(-c2ccc(F)cc2F)nc1-c1ccccc1C,5.07%
11,Cc1cccc(NC(=O)c2sc(-c3ccccc3)nc2-c2ccc([N+](=O)[O-])cc2)c1,2.68%
12,Cc1cc(NCc2cccnc2)no1,1.06%
13,O=S(=O)(c1ccc(-c2ccccc2)cc1)N1CCCC1,7.94%
14,CC(C)Nc1nnc(SCC(=O)/C=C2\N(C)c3ccccc3C2(C)C)s1,0.74%
15,O=C(Nc1ccc2c(c1)OCCO2)c1cnccn1,4.31%
16,CN(C)CCCNC(=O)/C=C/c1ccc(OCc2c(F)cccc2Cl)cc1,7.63%
17,O=C(CCCn1c(SCC(=O)c2ccc(F)cc2)nc2ccccc2c1=O)NCc1ccco1,4.54%
18,Cc1ccc(CC(=O)Nc2cccc(C#N)c2)cc1,6.45%
19,CCn1c2ccccc2c2cc(NC(=O)CNC)ccc21,3.93%

row,SMILES,inhibition
1,CN(NC(=O)c1ccccc1)c1nc2ccccc2nc1C(F)(F)F,5.67%
2,CCCCCc1ccc(-c2ccc(OCC)cc2)nc1,3.47%
3,CC1=C/C(=N\S(=O)(=O)c2ccccc2)C(C(C)C)=CC1=O,5.54%
4,O=C(CN1CCCCC1)Nc1ccccc1Cl,5.49%
5,COC(=O)CNC(=O)c1ccccc1F,3.61%
6,CSc1ccc(C#N)cc1NC(=O)c1ccc(Cl)cc1,1.1%
7,O=C(Nc1ccc(CSc2ccccc2)cc1)c1ccc(CN2CCOCC2)cc1,6.68%
8,Cc1ccc(NC(=O)CN(C)CC(=O)Nc2cccc(F)c2)cc1[N+](=O)[O-],27.9% (active)
9,CC(=O)Nc1ccc(/C=N/Nc2ccc(C(=O)c3c(C)cc4ccccn34)cc2[N+](=O)[O-])cc1,-11.2%
10,CCOc1cccc(NC(=O)Cn2nc(-c3ccc4c(c3)OCCO4)ccc2=O)c1,1.09%
11,Cc1cc(O)ccc1NC1=CC(=O)CC(C)(C)C1,6.24%
12,NS(=O)(=O)c1ccc(NC(=O)COC(=O)c2ccc(Cl)nc2)cc1,4.09%
13,CCO/C=C1\C(=O)N(c2ccc(OCC)cc2)C(=O)c2ccccc21,0.91%
14,O=C1N/C(=C/c2cccn2-c2ccccc2)C(=O)N1c1cccc(Cl)c1,52.5% (active)
15,CCOC(=O)c1[nH]c2c(c1C)C(=O)CC(c1ccc(N(C)C)cc1)C2 (configuration not stated),4.47%
16,COC(=O)C(C)NC(=O)COc1ccc2ccccc2c1 (configuration not stated),1.41%
17,Brc1ccc(-c2nn[nH]n2)cc1,0.72%
18,COc1cc(Cl)c(C)cc1NC(=O)[C@@H]1CCCN1C(=O)c1cccs1,6.13%
19,CCOc1cc(C(=O)N2CCc3cc(OC)c(OC)cc3C2)ccc1OC(F)F,78.2% (active)

row,SMILES,inhibition
1,N#CC1=C(N)Oc2[nH]c(=S)[nH]c(=O)c2C12C(=O)Nc1ccccc12 (configuration not stated),1.28%
2,Cc1cc(C)c2nc(SCC(=O)N(C)C3CCS(=O)(=O)C3)cc(C)c2c1 (configuration not stated),2.01%
3,COc1ccc(C(=O)C2CCCN(C(=O)c3cnsn3)C2)c(C)c1 (configuration not stated),-0.94%
4,CC(=O)Nc1ccc(Nc2c3ccccc3nc3ccccc23)cc1,97.3% (active)
5,COc1cc(C2CC(=O)c3cnc(NC(C)=O)nc3C2)cc(OC)c1OC (configuration not stated),2.9%
6,COc1ccc(Nc2cc(=O)n(-c3ccccc3)c3c2c(=O)n(C)c(=O)n3C)cc1,4.99%
7,COc1ccccc1NC1=NC(c2ccc(Cl)cc2)N=C(N)N1 (configuration not stated),81.1% (active)
8,CCn1c2ccccc2c2cc(NC(=O)Nc3ccc([N+](=O)[O-])cc3C)ccc21,-1.24%
9,Cc1c(CCO)c(=O)n(-c2ccccc2)n1S(=O)(=O)c1ccc(F)cc1,41% (active)
10,O=C(NCc1ccccc1Cl)C1CCCO1 (configuration not stated),4.65%
11,CCCCN(C)c1ccc([N+](=O)[O-])cc1,8.6%
12,CCN(CC)c1ccc(/C=N/NC(=O)c2cnccn2)c(O)c1,34.4% (active)
13,COc1ccc(Nc2oc(-c3ccccc3Cl)nc2C#N)cc1,29.4% (active)
14,Cc1nnc(N/N=C/c2ccccn2)[nH]c1=O,1.19%
15,Cc1cc(C)cc(OCC(=O)NNC(=O)CCN2C(=O)c3ccccc3C2=O)c1,5.47%
16,CCOC(=O)C1CCN(c2ncnc3c2oc2ccc(Br)cc23)CC1,6.89%
17,Cc1ccc(C(=O)Nc2nc(N)n(-c3ccccc3)n2)cc1,-1.21%
18,Cc1cc(C(=O)CSc2nc(N)cc(=O)[nH]2)c(C)n1CCc1ccc(Cl)cc1,6.39%
19,COc1ccc(NC(=O)Nc2ccc3nc(C)c(C)nc3c2)cc1,1.19%
